Test results reported in PubChem BioAssay (NCI).
About 79,000 compounds went through this panel and 15% of them were active in at least one assay; those are over-represented in the sample as a whole. Active and inactive are the calls of the source. No stated cut-off is given here; in the data, active means growth inhibition above about 70%; inactive means the rest.

What was measured:
[1] = NCI Yeast Anticancer Drug Screen. Data for the rad50 strain (AID 155);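 further: 0% = growth of vehicle-only cultures of the same strain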; conditions: S. cerevisiae rad50 strain growth inhibition, stronger effect = higher value
Method in brief: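 Inhibition values express reduced yeast growth in compound-treated cultures relative to vehicle-treated controls.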

[2] = NCI Yeast Anticancer Drug Screen. Data for the mec2-1 strain (AID 157); conditions: S. cerevisiae mec2-1 strain, stronger effect = higher value
Method in brief: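 Mutant yeast (mec2-1) grown with compound; growth inhibition relative to vehicle control reported.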

[3] = NCI Yeast Anticancer Drug Screen. Data for the sgs1 mgt1 strain (AID 161);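 further: 0% = growth of cultures given vehicle only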; conditions: S. cerevisiae sgs1 mgt1 strain, stronger effect = higher value
Method in brief: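 Percent growth inhibition was derived by comparing compound-exposed mutant yeast with vehicle-exposed cultures. The strain carries alterations in DNA damage repair.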

[4] = NCI Yeast Anticancer Drug Screen. Data for the cln2 rad14 strain (AID 165);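 further: 0% = growth equal to vehicle treated cultures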; conditions: S. cerevisiae cln2 rad14 strain, stronger effect = higher value
Method in brief: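 Readout is yeast growth inhibition versus vehicle-treated controls, using a strain with cln2 and rad14 alterations exposed to compound.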

[5] = NCI Yeast Anticancer Drug Screen. Data for the bub3 strain (AID 167); conditions: S. cerevisiae bub3 mutant strain, stronger effect = higher value
Method in brief: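 Steps: expose the mutant yeast strain to compound; grow alongside vehicle-treated cultures; measure growth; express inhibition against the vehicle cultures.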

[6] = NCI Yeast Anticancer Drug Screen. Data for the mlh1 rad18 strain (AID 175); conditions: S. cerevisiae mlh1 rad18 strain growth inhibition, stronger effect = higher value
Method in brief: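 Genetically defined yeast (DNA repair-deficient) exposed to compounds; growth inhibition determined relative to vehicle.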

[7] = at 5.0 µM (retest, dose inferred, filed as 0.5)
[8] = at 50.0 µM (retest, dose inferred, filed as 5.0)

Measured: growth inhibition

C=CCNC(=O)c1ccccc1C(=O)O
inactive: [1]; [7] 2% | [1]; [8] 28% | [1]; at 50.0 µM 63.2% | [2]; [7] 1% | [2]; [8] 1% | [2]; at 50.0 µM 36.6% | [3]; [7] 0% | [3]; [8] 1% | [3]; at 50.0 µM 28.2% | [4]; [7] 2% | [4]; [8] 18% | [4]; at 50.0 µM 23.6% | [5]; [7] 4% | [5]; [8] 7% | [5]; at 50.0 µM 68.2% | [6]; [7] 3% | [6]; [8] 13% | [6]; at 50.0 µM 46.7%

CC(C)C1(Cl)CCC2C3(C)CCCC(C)(C(=O)O)C3CC(Cl)C2(Cl)C1Cl (configuration not stated)
active: [1]; [8] 75% | [1]; at 50.0 µM 80.8% | [2]; [8] 78% | [2]; at 50.0 µM 74.9% | [3]; at 50.0 µM 70% | [4]; [8] 84% | [4]; at 50.0 µM 95.8% | [5]; [8] 79% | [5]; at 50.0 µM 72.5% | [6]; [8] 78% | [6]; at 50.0 µM 86.7%
inactive: [1]; [7] 3% | [2]; [7] 5% | [3]; [7] 17% | [3]; [8] 61% | [4]; [7] -12% | [5]; [7] 14% | [6]; [7] -15%

O=[N+]([O-])c1cccc2c(O)cccc12
inactive: [1]; [7] 3% | [1]; [8] 58% | [1]; at 50.0 µM 59% | [2]; [7] 0% | [2]; [8] 35% | [2]; at 50.0 µM 33.4% | [3]; [7] -2% | [3]; [8] 31% | [3]; at 50.0 µM 39.1% | [4]; [7] -3% | [4]; [8] 30% | [4]; at 50.0 µM 33.8% | [5]; [7] -1% | [5]; [8] 65% | [5]; at 50.0 µM 47.2% | [6]; [7] 0% | [6]; [8] 43%
active: [6]; at 50.0 µM 73.5%

COc1ccc(-c2c3ccccc3[n+](-c3ccccc3)c3ccccc23)cc1
active: [1]; [7] 98% | [1]; [8] 99% | [1]; at 50.0 µM 99.6% | [2]; [7] 99% | [2]; [8] 100% | [2]; at 50.0 µM 99.5% | [3]; [7] 99% | [3]; [8] 100% | [3]; at 50.0 µM 99.5% | [4]; [7] 96% | [4]; [8] 99% | [4]; at 50.0 µM 99.2% | [5]; [7] 99% | [5]; [8] 99% | [5]; at 50.0 µM 99.2% | [6]; [7] 99% | [6]; [8] 99% | [6]; at 50.0 µM 99.3%

COc1cc2c(c(O)c1C)C(=O)C(Cl)=CC2=O
active: [1]; [7] 99% | [1]; [8] 99% | [1]; at 50.0 µM 99.1% | [2]; [7] 99% | [2]; [8] 99% | [2]; at 50.0 µM 99.2% | [3]; [7] 99% | [3]; [8] 98% | [3]; at 50.0 µM 99.3% | [4]; [7] 98% | [4]; [8] 98% | [4]; at 50.0 µM 98.9% | [5]; [7] 99% | [5]; [8] 99% | [5]; at 50.0 µM 99.2% | [6]; [7] 99% | [6]; [8] 99% | [6]; at 50.0 µM 99.2%

CN(C)Cc1ccccc1C(=O)C(=O)c1ccccc1CN(C)C
active: [2]; [8] 70% | [6]; [8] 73%
inactive: [1]; [7] -9% | [1]; [8] 48% | [1]; at 50.0 µM -3.15% | [2]; [7] 1% | [2]; at 50.0 µM 3% | [3]; [7] -5% | [3]; [8] 3% | [3]; at 50.0 µM -6.5% | [4]; [7] 9% | [4]; [8] 0% | [4]; at 50.0 µM 46.3% | [5]; [7] 10% | [5]; [8] 7% | [5]; at 50.0 µM 57.8% | [6]; [7] -4% | [6]; at 50.0 µM 6.45%

O=c1cc(/C=C/c2ccccc2)cccc1O
active: [1]; [7] 79% | [1]; [8] 97% | [1]; at 50.0 µM 97.8% | [2]; [7] 90% | [2]; [8] 96% | [2]; at 50.0 µM 98.2% | [3]; [7] 84% | [3]; [8] 99% | [3]; at 50.0 µM 98.5% | [4]; [8] 98% | [4]; at 50.0 µM 96.9% | [5]; [7] 97% | [5]; [8] 93% | [5]; at 50.0 µM 97.5% | [6]; [8] 98% | [6]; at 50.0 µM 97.9%
inactive: [4]; [7] 56% | [6]; [7] 58%

O=C1CC2(CCN(CC3COc4ccccc4O3)CC2)C(=O)N1N1CCCCCC1 (configuration not stated)
inactive: [1]; [7] 51% | [1]; [8] 66% | [2]; [7] 33% | [2]; [8] 41% | [3]; [7] 62% | [3]; [8] 66% | [5]; [7] 48% | [5]; [8] 68% | [6]; [7] 37%
active: [1]; at 50.0 µM 77% | [2]; at 50.0 µM 70.4% | [3]; at 50.0 µM 82.8% | [4]; [7] 78% | [4]; [8] 83% | [4]; at 50.0 µM 84% | [5]; at 50.0 µM 85.5% | [6]; [8] 75% | [6]; at 50.0 µM 83.8%

CCCCCCCCC1OC1CCCCCCCC(=O)OCC1CO1 (configuration not stated)
inactive: [1]; [7] 1% | [1]; [8] -11% | [1]; at 50.0 µM 3.45% | [2]; [7] 1% | [2]; [8] -10% | [2]; at 50.0 µM -18.7% | [3]; [7] 1% | [3]; [8] -10% | [3]; at 50.0 µM 8.9% | [4]; [7] 5% | [4]; [8] 5% | [4]; at 50.0 µM 29.1% | [5]; [7] -3% | [5]; [8] -16% | [5]; at 50.0 µM -25.1% | [6]; [7] 25% | [6]; [8] -14% | [6]; at 50.0 µM -40.8%
